Compound activity: PubChem, several laboratories
Sampled rows, rich in hits. Any-hit rate of the full collection: about 2.2%.
IEC-6 tox-1 = kills IEC-6 intestinal cells in KLF5 counter-screen; IEC-6 cytotoxicity, luminescence viability; inhibition, % at 5 µM; 290,000 compounds, 0.78% hits; AID 1825; in the data active = inhibition above about 22%;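 note: 0% = plate median of test compound wells and 100% = cytotoxic reference compound wells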
aSyn UTR inh = MLPCN primary screen, SNCA 5' untranslated region; 300,000 compounds, 0.82% hits; AID 1813; inhibition, % (tested at 7.5 µM); alpha-synuclein 5'UTR reporter, inhibitor activity; in the data active = inhibition above about 60%;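 note: H4 neuroglioblastoma cells stably carrying SNCA 5'UTR luciferase fusion; 0% = DMSO wells and 100% = positive control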
KLF5 inhibitor = inhibitors of KLF5 expression; AID 1700; DLD-1 KLF5 promoter-luciferase reporter, luminescence; 290,000 compounds, 0.23% hits; inhibition, % at 5 µM;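 active = inhibition above a per-plate limit of that plate's mean compound inhibition plus 3 SD, cut at about 60% in these data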;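 note: 0% = DMSO wells and 100% = LY294002 at 200 µM; higher means less KLF5 promoter-driven luciferase light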
APP 5UTR inh = APP translation inhibition; SH-SY5Y APP 5'UTR-luciferase reporter, luminescence; inhibition, % at 2 µM; 190,000 compounds, 0.82% hits;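 active = inhibition above a set limit, derived from the sample mean plus 3 SD, cut at about 45% in these data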
Ba/F3 V617F tox = reduce viability of Ba/F3 cells dependent on JAK2V617F; Ba/F3 EpoR-JAK2V617F viability, ATP luminescence; inhibition, % at 5.6 µM; 220,000 compounds, 1.1% hits; AID 1446;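 active = inhibition above the campaign mean plus 3 SD over all tested compounds, cut at about 24% in these data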;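 note: cytokine-independent growth of Ba/F3 cells driven by EpoR plus mutant JAK2; 0% = DMSO-treated cells and 100% = JAK inhibitor I control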
BaF3 tox = reduces parental Ba/F3 cell viability, JAK2V617F counter-screen. CellTiter-Glo ATP luminescence. inhibition, % at 5.6 µM. 220,000 compounds, 1.1% hits. AID 1486;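 active = inhibition above a per-campaign cutoff, the mean inhibition of all tested compounds plus 3 SD, cut at about 27% in these data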;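 note: 0% = DMSO wells and 100% = JAK Inhibitor I control wells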
KLF5 confirm = KLF5 inhibition, confirmation assay | AID 1834 | 610 compounds, 79% hits | shares compounds with KLF5 inhibitor | DLD-1 KLF5 promoter firefly luciferase reporter, luminescence | inhibition, % at 4 µM;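 active = inhibition above a set limit taken from the earlier primary screen, cut at about 63% in these data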;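 note: 0% = DMSO wells and 100% = LY294002 at 200 µM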
IEC-6 tox-2 = kills rat IEC-6 cells in KLF5 counter-screen. shares compounds with KLF5 inhibitor. IEC-6 rat intestinal cells, viability luminescence. 610 compounds, 56% hits. inhibition, % at 4 µM; in the data active = inhibition above about 23%;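 note: cells exposed to compounds for 48 hours before viability read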
* = called active by the depositor; · = no result shown.

SMILES	IEC-6 tox-1	aSyn UTR inh	KLF5 inhibitor	APP 5UTR inh	Ba/F3 V617F tox	BaF3 tox	KLF5 confirm	IEC-6 tox-2
CCCNC(=O)c1ccc2c(=O)c(O)c(C)[nH]c2c1	·	23	·	·	·	·	·	·
CC1CN(c2ccc(C(=O)c3ccccc3C(=O)O)cc2[N+](=O)[O-])CC(C)O1 (configuration not stated)	-1	-3	-24	6	2	5	·	·
Cc1cc(/C=N/Nc2nc(N)ncc2[N+](=O)[O-])c(C)n1-c1ccccc1F	5	73*	78*	·	3	0	94*	12
CN=c1scc(-c2cccs2)n1/N=C/c1ccccc1O	-13	103*	108*	53*	-1	9	95*	-6
Cc1ccc2nc(-c3ccccc3)cn2c1	16	120*	84*	-3	15	15	77*	23*
COc1ccc(C(=O)NN(C)c2nc(C(F)(F)F)nc3ccccc23)cc1	96*	33	82*	95*	96*	95*	96*	81*
Cn1c(=O)c2c(nc(NCCOc3ccc(F)cc3)n2C)n(C)c1=O	2	-3	14	-19	-6	0	·	·
O=Cc1ccc(O)c2ncccc12	100*	63*	82*	·	8	53*	60	29*
NC(=O)CSc1nc2ccccc2c(=O)n1CCc1ccccc1	5	-17	-17	·	·	·	·	·
N=c1c2c(-c3ccccc3)c(-c3ccccc3)n(Cc3ccco3)c2ncn1Cc1ccccc1	3	17	-3	-3	0	1	·	·
COC(=O)c1[nH]c2c(c1C)C(=O)CC(c1ccc(C)cc1)C2 (configuration not stated)	5	-4	-17	14	1	4	·	·
CNC(=S)N/N=C/c1cc(Br)c(OCc2ccncc2)c(OC)c1	2	30	-26	·	·	·	·	·
O=C(O)c1cccc(N/N=C/c2ccc(OC(F)(F)F)cc2)c1	-3	64*	71*	·	·	·	67*	5
CCCS(=O)(=O)c1cnc(C2COc3ccccc3O2)nc1N (configuration not stated)	12	68*	98*	·	·	·	78*	5
COc1ccc(CN2C(=NC(=O)C3CCCCC3)SC3CS(=O)(=O)CC32)cc1 (configuration not stated)	1	-3	-23	·	·	·	·	·
O=C(Nn1c(-c2ccncc2)nc2ccccc2c1=O)c1ccccc1Br	5	-9	12	-4	1	5	·	·
COc1ccccc1-c1nnc2n1N=C(c1ccc(O)c(O)c1)CS2	1	97*	80*	95*	95*	92*	92*	14
COc1cc(/C=N/NS(=O)(=O)c2ccc3ccccc3c2)ccc1OCc1ccc(C(=O)O)cc1	5	84*	65*	·	1	0	-18	-5
Cc1ccc(Nc2nnc(C(C)(C)C)c(=O)n2N)cc1	-8	16	-10	-12	-1	5	·	·
Cc1ccc(C(=O)O/N=C(\N)c2ccccn2)c(Cl)c1	3	108*	96*	·	·	·	75*	8
Cc1ccc(S(=O)(=O)N(C)c2ccc3sc(C)nc3c2)cc1	1	1	-26	-18	-1	7	·	·
O=C1CCCCC1Sc1nnc(-c2ccc3c(c2)OCO3)o1 (configuration not stated)	6	33	66*	-178	5	8	40	-2
CCOc1ccc(C(=O)NCC(=O)N2CCCC2)cc1	-6	-10	-6	·	·	·	·	·
CCCCCCCC[n+]1cccc2c3ccccc3ccc21	45*	26	82*	20	100*	85*	93*	43*
CC(C)(C)c1ccc(-c2noc(CCC(=O)NCC3CCCO3)n2)cc1 (configuration not stated)	-1	104*	74*	60*	-5	5	67*	7
COc1cccc(OC)c1C(=O)Nc1ccc(C(=O)NCc2ccccc2)cc1	-2	-8	-10	·	·	·	·	·
CCCCCCn1c(=O)[nH]c2c(c1=O)CCC2	-3	-6	-12	·	-4	4	·	·
COc1nc(NC(=O)c2ccc(F)cc2)nc(OC)c1-c1ccccc1	-5	42	-2	·	·	·	·	·
